Source: PubChem BioAssay (several laboratories)
ARNT-TACC3 inh: disruptors of human ARNT/TACC3 interaction. Q9Y6A5. AlphaScreen His-ARNT PAS-B/GST-TACC3 binding, luminescence; TACC3 fragment carries E629A point mutation. inhibition, % at 9.99 µM. 390,000 tested, 0.66% active;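 active = mean inhibition of replicates at least 50% and at least half of replicates each reaching 50%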;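 note: 0% = complete ARNT plus TACC3 wells and 100% = ARNT alone without TACC3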
INS-1E GSIS act: GLuc luminescence reporter in INS-1E cells, primary screen for activators of glucose-dependent secretion of insulin; INS-1E GLuc reporter insulin secretion, 2-3 h; activation, % at 16.6 µM; 370,000 tested, 0.61% active;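 active = lowest replicate activation of at least 40%, so every replicate reaches that level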;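 note: 0% = median of neutral control wells and 100% = median of IBMX positive control wells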
CendR NRP1 mod: modulators of CendR peptide binding to human neuropilin-1 | O14786 | FAM-RPARPAR peptide binding to NRP-1, fluorescence polarization | inhibition, % at 25 µM | 360,000 tested, 0.85% active | AID 602438;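 active = inhibition or corrected inhibition above about 18%, plus a signal ratio from 0.5 to 1.5, limit read from the data, passing the limit was not always enough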
hiPSC survival: enhancers of human iPSC single-cell survival; 360,000 tested, 0.044% active; AID 602274; survival enhancement, % at 20 µM; hiPSC single-cell survival, ATPlite luminescence; 100% = ROCK inhibitor wells, 0% = DMSO; in the data active = survival enhancement above about 18%;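 note: cells exposed to compounds for 16 hours before the ATP read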
ABCB6 inh 2: blocks the human ABCB6 transporter; fluorescence ratio to DMSO, % at 10 µM; Q9NP58; AID 602162; K562-ABCB6 porphyrin accumulation, flow cytometry, 1 h; stronger effect = lower value; 360,000 tested, 0.19% active;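 active = fluorescence ratio to DMSO below 75%, the collection mean minus 3 SD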;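 note: signal is porphyrin accumulated inside mitochondria; 100% equals median channel fluorescence of DMSO control wells; lower ratio means ABCB6 inhibition with less porphyrin fluorescence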
Target sequence (Q9NP58 whole entry, looked up): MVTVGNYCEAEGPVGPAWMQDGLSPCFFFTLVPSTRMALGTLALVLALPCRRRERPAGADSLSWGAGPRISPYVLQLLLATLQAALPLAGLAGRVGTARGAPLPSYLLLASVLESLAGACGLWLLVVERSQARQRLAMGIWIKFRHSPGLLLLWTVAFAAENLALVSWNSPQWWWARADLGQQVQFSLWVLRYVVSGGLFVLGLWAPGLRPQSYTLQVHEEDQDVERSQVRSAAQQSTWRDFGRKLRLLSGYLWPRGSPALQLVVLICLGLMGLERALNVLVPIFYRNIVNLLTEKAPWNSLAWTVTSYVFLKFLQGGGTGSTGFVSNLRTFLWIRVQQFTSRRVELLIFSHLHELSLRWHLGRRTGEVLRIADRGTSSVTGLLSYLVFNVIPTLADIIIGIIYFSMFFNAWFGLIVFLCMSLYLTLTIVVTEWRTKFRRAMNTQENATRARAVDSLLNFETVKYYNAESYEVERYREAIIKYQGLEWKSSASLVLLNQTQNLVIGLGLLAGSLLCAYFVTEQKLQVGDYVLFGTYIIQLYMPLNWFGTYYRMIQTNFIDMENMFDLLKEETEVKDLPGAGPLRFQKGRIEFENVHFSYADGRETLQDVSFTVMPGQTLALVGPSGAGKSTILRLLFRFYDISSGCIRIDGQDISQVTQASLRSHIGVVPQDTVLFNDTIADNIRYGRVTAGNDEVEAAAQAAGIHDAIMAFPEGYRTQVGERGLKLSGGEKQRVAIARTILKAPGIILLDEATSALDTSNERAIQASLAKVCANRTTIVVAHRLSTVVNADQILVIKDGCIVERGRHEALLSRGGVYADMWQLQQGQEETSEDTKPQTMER
ABCB6 blocker 1: inhibitors of human ABC transporter ABCB6 | shares compounds with ABCB6 inh 2 | K562-ABCB6 porphyrin accumulation, flow cytometry, 1 h; stronger effect = lower value | ratio response (% of DMSO), % at 10 µM | 700 tested, under 10 active | AID 602430;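 active = repeat-averaged ratio response below 75% of DMSO, the collection mean minus 3 SD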;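 note: median porphyrin fluorescence at 575 nm with 488 nm excitation from mitochondria; lower ratio means less porphyrin signal so ABCB6 inhibition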
Active calls of the source: *; ! = repeats disagree. Most compounds without a hit are left out; they make up all but 1.8% or so of the library.

How did Cc1ccc(S(=O)(=O)N2CCN(C(=O)CN3CCOCC3)C2C(C)C)cc1 (stereo not given) do in these assays?
ARNT-TACC3 inh: -9.1; CendR NRP1 mod: -4.1; hiPSC survival: -0.2; ABCB6 inh 2: 59.0*; ABCB6 blocker 1: 102.0

Results for CC(=O)c1c(C)oc2ccc(NS(=O)(=O)c3ccc(F)cc3C)cc12 ?
ARNT-TACC3 inh: 19.0; INS-1E GSIS act: 223.3*; CendR NRP1 mod: -1.0; hiPSC survival: -0.5; ABCB6 inh 2: 73.0*; ABCB6 blocker 1: 101.0

What do the screens show for `COCc1cn(CC[C@H]2CC[C@H](NC(=O)c3ccccc3)[C@@H](CO)O2)nn1`?
ARNT-TACC3 inh: -5.3; INS-1E GSIS act: -2.5

How did COc1ccc(NC(=O)Nc2ccc3c(c2)C(=O)N([C@H](C)CO)C[C@@H](C)[C@@H](CN(C)S(=O)(=O)c2cccs2)OCCCC[C@H](C)O3)cc1 do in these assays?
ARNT-TACC3 inh: 18.1; INS-1E GSIS act: 8.1

How did O=C(COC(=O)C1CC2CCCC(C1)C2=O)c1cccc(Br)c1 (stereo not given) do in these assays?
ARNT-TACC3 inh: -33.3; CendR NRP1 mod: -1.8; hiPSC survival: 0.7; ABCB6 inh 2: 95.0

Results for Cc1ccc(S(=O)(=O)C2(C(=O)N3CCN(c4ccccc4F)CC3)CC2)cc1 ?
ARNT-TACC3 inh: 0.3; INS-1E GSIS act: 0.9; CendR NRP1 mod: -2.7; hiPSC survival: -0.6; ABCB6 inh 2: 72.0*; ABCB6 blocker 1: 101.0

Results for C[C@H]1CN([C@@H](C)CO)C(=O)c2ccccc2-c2ccccc2CO[C@H]1CN(C)C(=O)c1ccccc1 ?
ARNT-TACC3 inh: -4.8; INS-1E GSIS act: 17.8

Results for C=CCN1C(=O)/C(=c2\sc3nc(=O)c(Cc4ccccc4)nn3c2=O)c2ccccc21 ?
INS-1E GSIS act: 6.4; CendR NRP1 mod: -14.1; hiPSC survival: -0.6; ABCB6 inh 2: 103.0

What do the screens show for `O=C(COc1ccc2c3c(c(=O)oc2c1)CCC3)NCCN1CCOCC1`?
ARNT-TACC3 inh: -4.3; INS-1E GSIS act: -2.6; CendR NRP1 mod: 7.7; hiPSC survival: 0.6; ABCB6 inh 2: 97.0

What do the screens show for `Cc1cc(Br)cn2c(Cc3ccccc3)c(C3CCCCC3)nc12`?
CendR NRP1 mod: 12.8; hiPSC survival: -0.9; ABCB6 inh 2: 119.0

Results for Cc1cc(Br)cn2c(Cc3ccsc3)c(C(C)(C)C)nc12 ?
INS-1E GSIS act: 2.1; CendR NRP1 mod: 48.6*; hiPSC survival: 11.9; ABCB6 inh 2: 97.0

Results for C[C@@H]1CN([C@H](C)CO)C(=O)Cc2cc(NC(=O)CCN3CCOCC3)ccc2O[C@@H]1CN(C)Cc1ccc(C(=O)Nc2ccccc2N)cc1 ?
INS-1E GSIS act: 1.4

What do the screens show for `CN(C)c1ccc(C=C2C(=O)OC(C)(C)OC2=O)cc1`?
ARNT-TACC3 inh: -12.8; INS-1E GSIS act: -5.2; CendR NRP1 mod: -7.1; hiPSC survival: -0.7; ABCB6 inh 2: 102.0

Results for CCN(CC)c1ccc(/C=N/NC(=O)c2ccco2)cc1 ?
ARNT-TACC3 inh: -1.0; INS-1E GSIS act: 0.8; CendR NRP1 mod: -3.8; hiPSC survival: -2.5; ABCB6 inh 2: 100.0

Results for CCOc1ccc2nc(NC(=O)C3=NN(c4ccccc4)C(=O)CC3)sc2c1 ?
ARNT-TACC3 inh: -3.7; INS-1E GSIS act: -2.6; CendR NRP1 mod: 17.5; hiPSC survival: 2.4; ABCB6 inh 2: 74.0*; ABCB6 blocker 1: 100.0

Results for O=C(NC1CCCC1)c1ccc(COCC(F)(F)C(F)F)o1 ?
ARNT-TACC3 inh: -21.9; INS-1E GSIS act: -3.3; CendR NRP1 mod: -5.6; hiPSC survival: -1.1; ABCB6 inh 2: 73.0*; ABCB6 blocker 1: 99.0

Results for Cc1ccc(-c2nc(N/N=C/c3ccccc3[N+](=O)[O-])c3ccccc3n2)cc1 ?
ARNT-TACC3 inh: 30.6; INS-1E GSIS act: 2.6; CendR NRP1 mod: 3.8; hiPSC survival: -5.0; ABCB6 inh 2: 74.0*; ABCB6 blocker 1: 98.0

How did CCOc1ccc(C2NC(=O)NC(c3ccccc3)=C2C(C)=O)cc1OC (stereo not given) do in these assays?
ARNT-TACC3 inh: -20.6; INS-1E GSIS act: 4.3; CendR NRP1 mod: 3.7; hiPSC survival: 0.0; ABCB6 inh 2: 98.0

Results for CCOc1ccc2nc(SCC(=O)NCc3ccccc3OC)[nH]c2c1 ?
ARNT-TACC3 inh: -4.3; INS-1E GSIS act: 4.6; CendR NRP1 mod: 5.2; hiPSC survival: 1.0; ABCB6 inh 2: 72.0*; ABCB6 blocker 1: 103.0

How did CC1CCCCN1C(=O)CCC(=O)Nc1nnc(C2CCCCC2)s1 (stereo not given) do in these assays?
ARNT-TACC3 inh: 0.1; INS-1E GSIS act: -5.2; CendR NRP1 mod: 8.7; hiPSC survival: 0.4; ABCB6 inh 2: 20.0*; ABCB6 blocker 1: 102.0

How did CC(=O)Nc1cccc(Oc2nc(-c3ccccn3)nc3ccccc23)c1 do in these assays?
ARNT-TACC3 inh: 48.0*; INS-1E GSIS act: 10.4; CendR NRP1 mod: 5.9; hiPSC survival: -0.6; ABCB6 inh 2: 98.0

What do the screens show for `O=C1CSC(c2cn(-c3ccccc3)nc2-c2cccs2)N1CC1CCCO1` (stereo not given)?
ARNT-TACC3 inh: -12.1; CendR NRP1 mod: 32.5*; hiPSC survival: 3.4; ABCB6 inh 2: 102.0

How did CC1(C)OC2CC(=O)OCC23C1CC(=O)C1(C)C3CCC2(C)C(c3ccoc3)OC(=O)C3OC321 (stereo not given) do in these assays?
CendR NRP1 mod: 6.9; hiPSC survival: -1.5; ABCB6 inh 2: 102.0

What do the screens show for `CCOC(=O)c1sc2ncn(/N=C/c3cccnc3)c(=O)c2c1C`?
ARNT-TACC3 inh: -4.0; INS-1E GSIS act: 51.5*; CendR NRP1 mod: -2.5; hiPSC survival: 1.2; ABCB6 inh 2: 98.0

How did O=C1CC(c2ccccc2)CC(O)=C1C=NCc1ccccc1Cl (stereo not given) do in these assays?
ARNT-TACC3 inh: 8.7; INS-1E GSIS act: -4.1; CendR NRP1 mod: -1.9; hiPSC survival: -0.1; ABCB6 inh 2: 15.0*; ABCB6 blocker 1: 97.0

What do the screens show for `Cn1c2ccccc2c2c(C(=O)N3CCN(c4ccccn4)CC3)cn(C3CCCC3)c(=O)c21`?
ARNT-TACC3 inh: 7.6; CendR NRP1 mod: 38.4*; hiPSC survival: 5.7; ABCB6 inh 2: 92.0

Results for Cc1ccccc1N1C(=O)[C@@H]2Cc3ccccc3CN2C1=O ?
ARNT-TACC3 inh: -13.6; CendR NRP1 mod: 3.2; hiPSC survival: -1.8; ABCB6 inh 2: 68.0*; ABCB6 blocker 1: 98.0

Results for OCCCNc1nc(-c2ccc(Cl)cc2)nnc1-c1ccccc1 ?
ARNT-TACC3 inh: -9.7; INS-1E GSIS act: -16.4; CendR NRP1 mod: 6.7; hiPSC survival: -3.1; ABCB6 inh 2: 99.0

Results for CC1(C(=O)NS(=O)(=O)c2cccc(C#N)c2)CCN1C(=O)Cc1ccc(-c2ccccc2)cc1 (stereo not given) ?
CendR NRP1 mod: -16.1; hiPSC survival: 2.0; ABCB6 inh 2: 97.0

Results for COc1cc(C(N)=O)cc(Br)c1OC ?
ARNT-TACC3 inh: 9.0; CendR NRP1 mod: 25.4*; hiPSC survival: 1.7; ABCB6 inh 2: 98.0
